Bioassay records deposited in PubChem by National Center for Advancing Translational Sciences (NCATS).
Rows were chosen to be rich in hits. Some 19% of all compounds tested hit in one or more screens of this group.
DT40 TDP1 no CPT – qHTS for Inhibitors of human tyrosyl-DNA phosphodiesterase 1 (TDP1): qHTS in cells in absence of CPT. DT40 Tdp1-/- hTDP1 cells, no CPT, ATP luminescence, 48 h. Potency, µM (titrated, usually from 46.2 µM), for the others: at the highest dose activity change, negative = growth inhibition, hits mostly inhibitors. 420,000 tested, 15% active. AID 686978, 2013; note: potency is the fitted concentration of half-maximal effect; nearly all actives have a fitted effect of over 55% in size
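Growth of hTDP1-complemented DT40 Tdp1-knockout cells is measured by ATP luminescence after at least 48 hr compound exposure at 37 °C, with DMSO substituting for the 20 nM CPT used in the parallel screen.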
IL1B secr inh – qHTS for Inhibitors of Inflammasome Signaling: IL-1-beta AlphaLISA Primary Screen | THP-1 LPS/ATP IL-1B secretion, AlphaLISA, 16 h; active compounds read low | activity change, % at 57.5 µM | 360,000 tested, 4.7% active; in the data active = activity change below about -50%; inconclusive = mostly about -30% to -49%
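Secreted IL-1B measured by AlphaLISA bead assay after 16 h compound exposure of THP-1 cells; compounds (final up to 57.5 uM) added 1 h before LPS (250 ng/mL) and ATP (1.25 mM) stimulation; lower signal means less secretion.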
HT1080 IDH1KD tx – qHTS for induction of synthetic lethality in tumor cells producing 2HG: qHTS for the HT-1080-IDH1KD cell line | 360,000 tested, 2% active | HT-1080 IDH1 knockdown viability, ATP luminescence, 48 h | Potency, µM (titrated, usually from 46.1 µM), inactives show top-dose activity, negative = toxicity, actives largely listed as cytotoxic;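 note: potency is the fitted concentration of half-maximal effect; 0% = DMSO wells and -100% = cell-free medium wells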
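Assay cells: HT-1080 with IDH1 knockdown, 750 per well, RPMI/5% FBS. Exposure: 48 h at 37 °C following 2 h pre-incubation. Read: CellTiter-Glo luminescence; fitted concentration-response, curve class assigned.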
DT40 TDP1 CPT – qHTS for Inhibitors of human tyrosyl-DNA phosphodiesterase 1 (TDP1): qHTS in cells in presence of CPT; chicken DT40 Tdp1-/-;hTDP1 cells + 20 nM CPT, ATP luminescence, 48 h; Potency, µM (doses to about 46.2 µM), for inactives: at the highest dose activity change, negative = growth inhibition, hits mostly inhibitors; 420,000 tested, 12% active; AID 686979, 2013; note: potency is the fitted concentration of half-maximal effect; nearly all actives have a fitted effect of over 55% in size
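Chicken DT40 Tdp1-/- cells complemented with human TDP1, 400 cells/well, exposed to compounds plus 20 nM camptothecin for at least 48 h at 37 C; viability read as ATP content by CellTiter-Glo luminescence.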
HT1080NT lethal – qHTS for induction of synthetic lethality in tumor cells producing 2HG: qHTS for the HT-1080-NT fibrosarcoma cell line; Potency, µM (titrated, usually from 46.1 µM), without a hit: at the highest dose activity, negative = less viability, usual class: cytotoxic; HT-1080-NT fibrosarcoma viability, CellTiter-Glo ATP luminescence, 48 h; 360,000 tested, 1.6% active;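 note: NT is the 2HG producing partner of a matched IDH1 knockdown line; potency is the fitted concentration of half-maximal effect; 0% = DMSO-treated cells and -100% = media-only wells without cells; nearly all actives have a fitted effect of over 55% in size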
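Luminescent CellTiter-Glo readout after 48 hours of compound exposure at 37 degrees C defined viability of HT-1080-NT cells. Activity was normalized to DMSO wells and cell-free media wells; concentration-response curves were fitted and assigned curve classes.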
Starred values were filed as active, the others as inactive; i = inactive; ? = inconclusive; . = no result given. Unless noted, calls come from the whole dose curve; as a rule, active = well fitted curve in the direction sought with a large enough effect; inconclusive = small, poorly fitted or top-dose-only effect, or another doubt; inactive = no such curve, though single readings can be large; an effect the other way counts as inactive or inconclusive. Unless noted, % is set by controls: 0 for no effect and ±100 for the full control effect.

SMILES | DT40 TDP1 no CPT | IL1B secr inh | HT1080 IDH1KD tx | DT40 TDP1 CPT | HT1080NT lethal
CCOC(=S)SCC(=O)Nc1nccs1 | 20.6µM* | -99.0* | ? | 20.6µM* | -15.3%
Cc1ccc(-c2c(C)n([O-])c3c([n+]2=O)CCCC3)o1 | -0.7% | ? | 21.0% | -17.4% | 17.2%
CC(C)CC(C)NNC(=O)c1cc2ccccc2[nH]1 (centres undefined) | 5.5% | 20.2 | 1.9% | 5.6% | 5.3%
O=C(Nc1ccccc1F)C1CCCN1S(=O)(=O)c1ccc(Cl)cc1 (centres undefined) | -10.5% | -0.6 | 1.1% | -21.4% | -8.7%
CC1(c2ccc([N+](=O)[O-])cc2)NC(=O)N(CC(=O)Nc2ccc(N3CCCCC3)cc2)C1=O (centres undefined) | 18.4µM* | -1.5 | -10.7% | ? | -15.3%
Cc1ccccc1OCC(=O)Nc1ccncc1 | 16.4µM* | 10.1 | -5.7% | ? | -2.4%
CCN(C(=O)CSc1ncccn1)c1cccc2ccccc12 | ? | -3.7 | 10.4% | ? | -1.6%
OCC1(CCOc2ccccc2)CCN(Cc2nc3ccc(F)cc3[nH]2)CC1 | ? | 1.6 | ? | ? | -17.5%
Cc1ccc(C(=O)Nc2ccccc2C(=O)N2CCCC(C)C2)cc1 (centres undefined) | -4.7% | 13.4 | -2.1% | 0.5% | 0.6%
Cc1oc2ccc(O)c(CN3CCN(C)CC3)c2c1C(=O)Nc1ccc(C(C)C)cc1 | 20.6µM* | . | . | 16.4µM* | .
CCC(c1nnnn1Cc1ccc2c(c1)OCO2)N1CCN(c2ccc(F)cc2)CC1 (centres undefined) | ? | -14.4 | -19.5% | 20.6µM* | -28.7%
COc1ccc(Oc2c(OC)cc(NCc3ccc(CN)cc3)c3ncccc23)cc1 | 25.9µM* | 30.9 | -17.7% | ? | -11.2%
CN1C(=O)N(c2ccccc2)C(Nc2nncs2)C1(C)C (centres undefined) | 1.9% | 6.5 | 9.8% | -0.4% | 9.9%
O=C(c1ccc(F)cc1)N1CCC(C(=O)N2CCN(S(=O)(=O)c3cccc(Cl)c3)CC2)CC1 | ? | -1.8 | -4.4% | -26.9% | -0.3%
CCOc1ccc(C(=O)Nc2ccc(N3CCCC3)cc2)cc1 | -23.5% | -12.3 | -3.9% | -30.0% | -0.9%
COc1ccccc1NC(=O)c1ccc(NC(=O)CSc2ncn[nH]2)cc1 | 3.0% | 0.0 | 4.0% | 4.2% | -3.1%
CC(=O)c1cccc(OCC(=O)Nc2cccc(C(=O)Nc3c(C)n(C)n(-c4ccccc4)c3=O)c2)c1 | ? | -8.2 | 11.4% | 13µM* | -1.2%
COc1ccc(NS(=O)CCCc2ccccc2)cc1 (centres undefined) | -0.9% | 36.4 | -24.6% | -22.9% | -0.1%
Cc1cc(-c2ccccc2)n2ncnc2n1 | 3.0% | -9.6 | 5.7% | 1.3% | 9.1%
Fc1ccc(-c2c[nH]c(=S)n2Cc2ccccc2)cc1 | ? | ? | 2.9% | 20.6µM* | -4.8%
Cc1ccc(OCCCC(=O)Nc2cc(S(=O)(=O)N3CCOCC3)ccc2N2CCOCC2)cc1 | 23.1µM* | -13.9 | 5.2% | 20.6µM* | -0.3%
CC(C)Cc1nc(NCCN2CCOCC2)c(C#N)c2c1COC(C)(C)C2 | 18.4µM* | ? | -0.5% | ? | -4.6%
Brc1ccsc1/C=N/Nc1ccccc1 | -26.3% | -6.5 | ? | -18.2% | -22.1%
COc1ccc(CC(=O)N[C@@H]2c3cc(OC)c(OC)cc3C[C@H]2O)cc1 | -5.8% | -22.8 | -1.9% | 5.5% | -1.9%
O=C(COc1ccccc1Cl)NNC(=O)c1ccc2c(=O)n3c(nc2c1)CCC3 | 1.3% | -25.3 | -0.4% | -26.6% | 1.2%
SMILES | DT40 TDP1 no CPT | IL1B secr inh | HT1080 IDH1KD tx | DT40 TDP1 CPT | HT1080NT lethal
Cc1ccc(NC(=O)c2ccc3c(c2)C(=O)N(CC2CCCO2)C3=O)cc1C (centres undefined) | -26.8% | 26.6 | 5.3% | -0.3% | 7.3%
CC1CCCC(NC(=O)COC(=O)/C=C/c2ccc(S(=O)(=O)N3CCOCC3)cc2)C1C (centres undefined) | -21.0% | -14.8 | 16.1% | -17.2% | -2.9%
O=C(NNC(=S)NC(=O)c1cccnc1)c1ccc(Cl)cc1 | 14.6µM* | 38.3 | ? | 23.1µM* | -29.7%
Cc1c(Cl)cccc1-n1nnc(-c2nc(-c3ccc4c(c3)OCO4)no2)c1C | ? | . | . | 23.1µM* | .
Cc1cnc(C(=O)N2CCCC(N3CCN(c4ccccc4C)CC3)C2)cn1 (centres undefined) | ? | 12.7 | 17.4% | 18.4µM* | 12.0%
COc1ccc(/C=C/C(=O)Nc2cccnc2Cl)cc1 | -6.8% | 0.0 | -7.5% | -12.5% | -8.5%
COc1ccccc1CNc1cc(-c2ccc(C(=O)N(C)C)cc2)ncn1 | -8.9% | . | . | 0.9% | .
CCn1ccnc1CN(C)Cc1cn(-c2ccc(C)cc2)nc1-c1ccc(F)cc1 | ? | -13.5 | -7.0% | ? | -10.8%
O=C(CSc1nnc(-c2ccccc2F)n1C1CCCCC1)N1CCCC1 | -23.4% | 18.7 | 14.6% | -24.0% | 6.2%
O=C(N/N=C/c1c[nH]c2ccc(Br)cc12)c1ccn(Cc2ccc(Cl)cc2)n1 | 20.6µM* | ? | ? | ? | -21.5%
Cc1ccccc1CNC(=O)CCn1nc(C)c2c(C)n(-c3ccccc3)nc2c1=O | 3.7% | -7.8 | 9.6% | -21.2% | 2.8%
Nc1c(C(=O)OCC2CCCO2)c2nc3ccccc3nc2n1C1CCCC1 (centres undefined) | 11.6µM* | 1.5 | -4.1% | ? | -1.6%
CCOC(=O)c1c(NC(=O)CSc2nc3ccccc3[nH]2)sc2c1CC(C)(C)NC2(C)C | ? | -50.5* | 4.6% | ? | -1.7%
CN(CCc1ccc(Cl)c(Cl)c1)CC(O)COc1ccc(NS(C)(=O)=O)cc1 (centres undefined) | 23.1µM* | . | . | 18.4µM* | .
CC(NC(=S)NC1CCCCC1)c1ccc(C(C)(C)C)cc1 (centres undefined) | ? | -20.0 | 23.1µM* | 9.2µM* | -27.1%
CC(=O)Nc1ccc(S(=O)(=O)NNC(=O)COc2ccc(Cl)cc2Cl)cc1 | 8.1% | 22.5 | -1.8% | -12.6% | -6.4%
